From PubChem BioAssay (Tox21)
Where “and” joins values, the source holds several entries; their conditions need not be identical. Equal values may be shown once. Records with an inconclusive call do not appear. Where a call stands in place of a potency, no number is given. Some structures have more than one record in an assay (separate samples or runs), and their calls can disagree. Calls of active or inactive are those of the source. Unless noted, the call rests on the fitted dose curve; in most records, active means well fitted curve in the direction sought with a large enough effect in the repeat runs; inconclusive means weak or mixed curves; inactive means no such curve, though single readings can be large; an effect the other way counts as inactive or inconclusive.

Experiments:
[1] = qHTS assay to identify small molecule agonists of the vitamin D receptor (VDR) signaling pathway - cell viability counter screen (AID 743224); further: nearly all actives have a fitted effect of over 50% in size; further: potency means the concentration at half of the fitted maximal effect
Outline: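 VDR-bla cells, 4 h after plating, exposed to compounds for 16 h at 37C; viability then read in the same wells as CellTiter-Glo luminescence after 30 min at room temperature, following the bla FRET read.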

[2] = qHTS assay to identify small molecule antagonists of the vitamin D receptor (VDR) signaling pathway - cell viability counter screen (AID 743225); further: nearly all actives have a fitted effect of over 50% in size; further: potency means the concentration at half of the fitted maximal effect
Outline: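 Viability counter screen run in the same wells as the beta-lactamase reporter assay: HEK 293T VDR-UAS-bla cells, 16 h compound exposure at 37C with 3 nM (final) 1-alpha,25-dihydroxyvitamin D3. CellTiter-Glo luminescence, 30 min, room temperature.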

[3] = qHTS assay to identify small molecule agonists of the NFkB signaling pathway - cell viability counter screen (AID 1159515; calls by dose curve; further: nearly all actives have a fitted effect of over 55% in size; further: potency means the concentration at half of the fitted maximal effect)
Outline: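 NFkB-bla ME-180 cells, 2,000/well, plated overnight at 37 C; compound added for 5 hr at 37 C. Viability read in the same wells as the bla reporter, by CellTiter-Glo luminescence after 30 min at room temperature.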

[4] = qHTS assay to identify small molecule agonists of the endoplasmic reticulum stress response signaling pathway - cell viability counter screen (AID 1159517; calls by dose curve; further: nearly all actives have a fitted effect of over 50% in size; further: potency means the concentration at half of the fitted maximal effect)
Outline: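 Cells, HeLa ESRE-bla; density, 1,500/well; dosing, 5 hr at 37 C, 5% CO2; readout, CellTiter-Glo luminescence after 30 min RT.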

[5] = qHTS assay to identify small molecule antagonists of the retinoid-related orphan receptor gamma (ROR-gamma) signaling pathway - cell viability counter screen (AID 1159520); further: nearly all actives have a fitted effect of over 50% in size; further: potency means the concentration at half of the fitted maximal effect
Outline: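 Cytotoxicity was read from cellular ATP (CellTiter-Glo luminescence) after 16 hr at 37 C with 1 uM doxycycline induction. The inducer was added 2 hr after compound transfer to Tet-on ROR gamma CHO cells.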

[6] = qHTS assay to identify small molecule agonists of the AP-1 signaling pathway - cell viability counter screen (AID 1159525; calls by dose curve; further: nearly all actives have a fitted effect of over 55% in size; further: potency means the concentration at half of the fitted maximal effect)
Outline: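 Luminescent ATP readout (Cell Titer Glo, 30 min RT), normalised to DMSO and tetra n-octyl ammonium bromide controls. Cells were ME-180 AP-1-bla in 0.5% dialyzed FBS Opti-MEM, with a 5 h, 37 °C compound exposure.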

[7] = qHTS assay to identify small molecule agonists of the AP-1 signaling pathway (AID 1159526; calls by dose curve)
[8] = biological target: Retinoic acid receptor RXR-alpha (Homo sapiens) (UniProt P19793); experiment: qHTS assay to identify small molecule agonists of the RXR signaling pathway (AID 1159527; calls by dose curve; further: nearly all actives have a fitted effect of over 35% in size)
Outline: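 Agonist mode; 9-cis retinoic acid positive control. HEK 293T UAS-bla reporter cells, 2% charcoal-stripped FBS, 16 hr compound exposure at 37 C/5% CO2. LiveBLAzer B/G FRET substrate 2 hr RT; ex 405, em 460/530 nm.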

[9] = qHTS assay to identify small molecule agonists of the RXR signaling pathway - cell viability counter screen (AID 1159529); further: nearly all actives have a fitted effect of over 50% in size; further: potency means the concentration at half of the fitted maximal effect
Outline: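 Luminescence from CellTiter-Glo (30 min, RT) measured viability in the same wells as the beta-lactamase reporter readout. Cells: GeneBLAzer RXR-alpha HEK 293T, 2% charcoal-stripped FBS. Compound exposure 16 hr, 37 C.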

[10] = qHTS assay to identify small molecule antagonists of the retinoid acid receptor (RAR) signaling pathway - cell viability counter screen (AID 1159551); further: nearly all actives have a fitted effect of over 35% in size; further: potency means the concentration at half of the fitted maximal effect
Outline: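 C3RL4 RARE-luciferase cells, 1,000/well, incubated overnight, then dosed with compound plus 1 uM retinol (final). After 6 hr at 37 C, viability read by CellTiter-Glo ATP luminescence following 30 min at room temperature.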

[11] = qHTS assay to identify small molecule antagonists of the retinoic acid receptor (RAR) signaling pathway (AID 1159552; further: nearly all actives have a fitted effect of over 50% in size; further: potency means the concentration at half of the fitted maximal effect)
Outline: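 Luminescence from a RARE luciferase reporter in C3RL4 cells served as read-out. Cells received compounds together with 1 uM final retinol and incubated 6 hr at 37 C before detection reagent was added for 30 min at room temperature.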

[12] = qHTS assay to identify small molecule agonists of the retinoic acid receptor (RAR) signaling pathway (AID 1159553); settings: C3RL4 RARE luciferase reporter, agonist, 6 h; activation: at 73.3 µM (top of the series) unless noted; further: potency means the concentration at half of the fitted maximal effect
Outline: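 C3RL4 RARE-luciferase cells were seeded at 1,000/well and grown overnight at 37 C, then exposed to compounds for 6 hr at 37 C, 5% CO2. Luciferase reagent was added and luminescence was read after 30 min at room temperature.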

[13] = biological target: Nuclear receptor ROR-gamma (Homo sapiens) (UniProt P51449); experiment: qHTS assay to identify small molecule antagonists of the retinoid-related orphan receptor gamma (ROR-gamma) signaling pathway (AID 1159521; further: nearly all actives have a fitted effect of over 50% in size; further: potency means the concentration at half of the fitted maximal effect)
Outline: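 Luminescence readout (ONE-Glo, 30 min RT) after 16 h doxycycline induction; loss of signal scored as antagonism. CHO cells with TET-inducible RORγ and RORE-LUC reporter; compounds added 2 h before 1 uM final doxycycline.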

[14] = qHTS assay to identify small molecule antagonists of the estrogen related receptor (ERR) signaling pathway - cell viability counter screen (AID 1224818)
Outline: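 ERR cells, 2,000 per well, compound added after 6 h and incubated 17.5 h at 37 C. Viability read by CellTiter-Fluor fluorescence after a further 30 min at 37 C.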

[15] = qHTS assay to identify small molecule antagonists of the estrogen related receptor signaling pathway with the pleiotropic PPARgamma coactivator (PGC) cell viability counter screen (AID 1224822)
Outline: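 PGC/ERR cells rested 6 h, then compound-treated 17.5 h at 37 C. CellTiter-Fluor added for 30 min at 37 C, viability measured by fluorescence intensity.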

Chain of Retinoic acid receptor RXR-alpha (Homo sapiens) (P19793 whole entry, looked up): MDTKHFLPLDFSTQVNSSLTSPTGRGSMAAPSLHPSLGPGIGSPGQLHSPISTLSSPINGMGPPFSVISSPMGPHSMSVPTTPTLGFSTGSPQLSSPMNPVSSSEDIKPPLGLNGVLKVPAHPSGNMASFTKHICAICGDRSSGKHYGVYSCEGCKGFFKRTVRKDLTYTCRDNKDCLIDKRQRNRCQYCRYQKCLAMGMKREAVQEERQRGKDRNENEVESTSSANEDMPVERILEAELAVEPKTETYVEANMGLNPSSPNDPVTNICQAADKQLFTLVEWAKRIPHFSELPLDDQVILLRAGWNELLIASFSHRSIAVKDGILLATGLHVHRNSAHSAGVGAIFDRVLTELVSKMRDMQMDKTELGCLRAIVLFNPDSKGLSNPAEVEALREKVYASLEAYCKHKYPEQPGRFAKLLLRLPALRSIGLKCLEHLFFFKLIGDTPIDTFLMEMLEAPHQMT

Row | Structure (SMILES) | Potency [1] | Potency [2] | Potency [3] | Potency [4] | Potency [5] | Potency [6] | Potency [7] | Potency [8] | Potency [9] | Potency [10] | Potency [11] | Potency [12] | Potency [13] | outcome [14] | Potency [15]
1 | Cc1c(N)cccc1C(F)(F)F | inactive | inactive | inactive | inactive | inactive | inactive | inactive | inactive | inactive | inactive | inactive | inactive | – | – | –
2 | COc1ccc2c(c1)c(CC(=O)OC/C=C(\C)CC/C=C(\C)CCC=C(C)C)c(C)n2C(=O)c1ccc(Cl)cc1 | inactive | inactive | inactive | inactive | inactive | inactive | inactive | – | inactive | inactive | inactive | inactive | inactive | – | –
3 | Cc1cc(C(C)(C)C)c(O)c(C)c1Cn1c(=O)n(Cc2c(C)cc(C(C)(C)C)c(O)c2C)c(=O)n(Cc2c(C)cc(C(C)(C)C)c(O)c2C)c1=O | inactive | 12.3 µM (active) | inactive | inactive | inactive | inactive | inactive | inactive | inactive | inactive | – | inactive | – | – | –
4 | Cc1cc(=O)oc2cc(O)cc(O)c12 | inactive | inactive | inactive | inactive | inactive | inactive | inactive | – | inactive | – | – | inactive | inactive | – | –
5 | CCC(C)n1ncn(-c2ccc(N3CCN(c4ccc(OC[C@H]5CO[C@](Cn6cncn6)(c6ccc(Cl)cc6Cl)O5)cc4)CC3)cc2)c1=O (stereo not given in full) | inactive | inactive | inactive | inactive | inactive | inactive | inactive | – | – | inactive | – | inactive | 1.19 µM (active) | – | –
6 | CCCCCCCCCCCCCCCC[N+](C)(C)CC | 21.9 µM (active) | 13.8 µM (active) and 23.9 µM (active) | 21.3 µM (active) | 24.6 µM (active) | 61.3 µM (active) and 23.7 µM (active) | – | – | – | 8.74 µM (active) and 10.7 µM (active) | 61.3 µM (active) | – | – | – | – | –
7 | CCCCCCCCCCCCCC[N+](C)(C)C | 26.6 µM (active) and 19.5 µM (active) | 26.6 µM (active) and 6.16 µM (active) and 23.9 µM (active) | 54.9 µM (active) | 37.6 µM (active) and 34.6 µM (active) and 23.9 µM (active) | 61.1 µM (active) | 42.2 µM (active) and 48.9 µM (active) and inactive | – | – | 10.6 µM (active) and 15.5 µM (active) and 21.3 µM (active) | 61.1 µM (active) and inactive | – | inactive | 11.8 µM (active) and 24.3 µM (active) and 11.9 µM (active) | – | –
8 | CN(C)c1ccc(C(=C2C=CC(=[N+](C)C)C=C2)c2ccc(N(C)C)cc2)cc1 | 4.87 µM (active) and 4.9 µM (active) and 11.9 µM (active) | 9.72 µM (active) and 21.9 µM (active) and 19 µM (active) | 24.4 µM (active) | 12.3 µM (active) and 9.52 µM (active) | 6.08 µM (active) and 13.7 µM (active) and 5.31 µM (active) | – | – | – | 13.7 µM (active) and 19.5 µM (active) and 19 µM (active) | 17.1 µM (active) and 27.3 µM (active) and 23.7 µM (active) | 7.66 µM (active) and 2.17 µM (active) and 3.76 µM (active) | – | 1.36 µM (active) and 1.54 µM (active) and 2.66 µM (active) | – | –
9 | O=C(O)Cc1ccc2c(c1)C(=O)c1ccccc1CO2 | inactive | inactive | inactive | inactive | inactive | inactive | inactive | – | inactive | inactive | inactive | – | – | – | –
10 | O=C1c2ccccc2C(=O)N1SC1CCCCC1 | 54.9 µM (active) | 48.9 µM (active) | inactive | 43.6 µM (active) | 48.5 µM (active) and 54.5 µM (active) | – | – | – | 48.9 µM (active) and 49 µM (active) | inactive | – | – | 27.3 µM (active) | – | –
11 | CCOC(=O)Cn1cccc1-c1nc(-c2ccc(OC)cc2)c(-c2ccc(OC)cc2)s1 | inactive | inactive | inactive | inactive | inactive | inactive | inactive | – | inactive | inactive | inactive | inactive | inactive | – | –
12 | CCCCCCCCCCCCCC[N+](C)(C)Cc1ccccc1 | 24.9 µM (active) | 24.9 µM (active) and 16.9 µM (active) | 49.7 µM (active) | 17.7 µM (active) and 23.9 µM (active) | 69.6 µM (active) | 23.9 µM (active) | – | – | 7.03 µM (active) and 5.35 µM (active) and 2.51 mM (active) | 69.6 µM (active) and 29.8 µM (active) and inactive | – | – | – | – | –
13 | CCCC1CCC(=O)CC1 | inactive | inactive | inactive | inactive | inactive | inactive | inactive | inactive | inactive | inactive | – | – | – | – | –
14 | C=Cc1ccccc1C=C | inactive | inactive | inactive | inactive | inactive | inactive | inactive | – | inactive | inactive | inactive | inactive | inactive | – | –
15 | O=C(O)c1cc(N=Nc2ccc([N+](=O)[O-])cc2)ccc1O | inactive | inactive | inactive | inactive | inactive | inactive | inactive | – | inactive | inactive | inactive | 6.73 µM (active) | – | – | –
16 | CC(C)=CCNc1ncnc2c1ncn2[C@@H]1O[C@H](CO)[C@@H](O)[C@H]1O | 11.9 µM (active) | – | 8.49 µM (active) | 13.4 µM (active) | 10.6 µM (active) | 6.01 µM (active) | inactive | – | – | 13.3 µM (active) | 23.7 µM (active) | – | 13.3 µM (active) | – | –
17 | CCCCC(CC)CN1CN(CC(CC)CCCC)CC(C)(N)C1 (stereo not given) | 29.8 µM (active) | inactive | 26.8 µM (active) | 21.3 µM (active) | 26.6 µM (active) | inactive | inactive | – | inactive | inactive | inactive | inactive | – | – | –
18 | O=C(O)Cc1ccccc1Nc1c(Cl)cccc1Cl | inactive | inactive | inactive | inactive | inactive | inactive | inactive | – | inactive | inactive | – | – | inactive | inactive | inactive
19 | O=C(/C=C/c1ccccc1)OC/C=C/c1ccccc1 | inactive | inactive | inactive | inactive | 54.5 µM (active) | inactive | inactive | – | inactive | inactive | inactive | – | inactive | – | –
